VLA-4 inh: inhibition in a human VLA-4 binding assay; inhibition, % (about 7 µM as worked out from the volumes in the protocol); actives 0.2% (n = 330,000); AID 2557; VLA-4 expressing cells, ligand binding flow cytometry; P13612; in the data active = inhibition above about 50%
RPL19A-GFP yeast: yeast TOR pathway RPL19A-GFP modulation. S. cerevisiae RPL19A-GFP strain, flow cytometry, 3 h; hits give low values. percent response vs DMSO, % at 10 µM. actives 0.3% (n = 330,000). AID 2025;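 active = percent response vs DMSO below 50%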;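 also: median channel GFP fluorescence of the barcoded RPL19A-GFP strain; ratio of sample median GFP to plate DMSO average so 100% = DMSO; lower means less RPL19A-GFP as with rapamycin TOR inhibition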
LAP4-GFP MLPCN: alters LAP4-GFP fluorescence in TOR pathway yeast screen | actives 0.34% (n = 320,000) | GFP response vs DMSO, % at 10 µM | S. cerevisiae LAP4-GFP multiplex, flow cytometry GFP, 3 h; median GFP as percent of DMSO wells | AID 2023;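 active = GFP response vs DMSO above a set limit, about the screen mean plus 3 SD, cut at about 150% in these data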
MEP2-GFP yeast: modulators of TOR pathway MEP2-GFP in S. cerevisiae; S. cerevisiae MEP2-GFP strain, flow cytometry GFP, 3 h; 100% = DMSO control level; GFP response vs DMSO, % at 10 µM; actives 0.51% (n = 330,000);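 active = GFP response versus DMSO above a set limit, roughly screen mean plus 3 SD, cut at about 180% in these data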;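 also: median GFP fluorescence of the barcode-gated MEP2-GFP cells per well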
CIT2 TOR yeast: modulators of TOR pathway CIT2-GFP in S. cerevisiae; AID 2029; actives 0.065% (n = 320,000); S. cerevisiae CIT2-GFP strain, flow cytometry, 3 h; 100 means same as DMSO wells; GFP response vs DMSO, % at 10 µM;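 active = GFP response relative to DMSO above a set limit, near the screen mean plus 3 SD, cut at about 150% in these data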;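 also: ratio of well median GFP fluorescence to mean of DMSO wells on the plate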
AGP1 TOR yeast: yeast TOR pathway AGP1-GFP modulation. S. cerevisiae AGP1-GFP multiplex flow cytometry, 3 h; GFP as percent of DMSO wells. GFP response vs DMSO, % at 10 µM. actives 0.02% (n = 320,000). AID 2066;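 active = GFP response relative to DMSO above a set limit, near screen average plus 3 SD, cut at about 150% in these data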;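 also: median GFP channel fluorescence of the gated AGP1 strain per well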
LAP4 cherry2: second confirmation of modulators of TOR reporter LAP4-GFP in yeast | GFP response vs DMSO, % at 10 µM | shares compounds with LAP4-GFP MLPCN | AID 2621 | actives 20% (n = 590) | S. cerevisiae LAP4-GFP strain, flow cytometry GFP, 3 h;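 active = GFP signal as percent of the solvent control above about 150%, meaning raised reporter expression, limit read from the data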;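 also: ratio of well median GFP fluorescence to plate DMSO mean so 100% = DMSO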
MEP2-GFP pick2: reconfirmed MEP2-GFP TOR pathway modulator in yeast | shares compounds with LAP4-GFP MLPCN | S. cerevisiae MEP2-GFP strain, flow cytometry GFP, 3 h | GFP response vs DMSO, % at 10 µM | actives 10% (n = 590);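 active = GFP signal above 150% of the solvent control wells, that is a rise of more than half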;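 also: median channel GFP fluorescence of all gated yeast cells per well; ratio of median GFP to plate DMSO average so 100% = DMSO level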
RPL19A-GFP pick2: yeast RPL19A-GFP TOR reporter modulation, second cherry pick; shares compounds with LAP4-GFP MLPCN; S. cerevisiae RPL19A-GFP strain, flow cytometry GFP, 3 h; hits give low values; 100% means same as DMSO wells; GFP response vs DMSO, % at 10 µM; actives 3% (n = 590);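 active = under 65% GFP response relative to DMSO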;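 also: median GFP channel fluorescence per well over the all cells gate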
CIT2 GFP CP2: second confirmation of modulators of TOR reporter CIT2-GFP in yeast; S. cerevisiae CIT2-GFP strain, flow cytometry GFP, 3 h; DMSO control wells read 100%; shares compounds with LAP4-GFP MLPCN; actives 8% (n = 590); GFP response vs DMSO, % at 10 µM;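 active = GFP response vs DMSO above about 150%, limit read from the data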;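 also: median green fluorescence per well over all gated yeast cells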
AGP1-GFP pick2: reconfirmed modulator of AGP1-GFP TOR reporter in yeast; percent response vs DMSO, % at 10 µM; 590 tested, under 10 active; S. cerevisiae AGP1-GFP strain, flow cytometry GFP, 3 h; shares compounds with LAP4-GFP MLPCN;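 active = over 150 percent of DMSO response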;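 also: median GFP channel fluorescence over all cells without mother daughter split; sample median GFP divided by mean DMSO control so 100% equals DMSO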
s288c autofluor: compound is autofluorescent in yeast s288c cells. AID 2757. fluorescence change (kMESF span) at 33 µM. shares compounds with LAP4-GFP MLPCN. S. cerevisiae s288c, 520 nm autofluorescence, flow cytometry, 3 h; hits give high values; zero means same as solvent-only cells. 610 tested, under 10 active;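 active = fluorescence span over the dose series, or activity score, above about 33, limit read from the data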
Yeast autofl DR: counter-screen for autofluorescence of TOR hits in yeast s288c. shares compounds with LAP4-GFP MLPCN. S. cerevisiae s288c parental, compound autofluorescence, flow cytometry, 3 h. fluorescence change (span) at 33 µM. 110 tested, under 10 active. AID 488829;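 active = fluorescence change span, or the activity score built from it, above 25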
TORC1 bypass: stops wildtype yeast growth while TORC1 bypass cells still grow; shares compounds with LAP4-GFP MLPCN; S. cerevisiae BY4741 spot growth rating, 48-72 h; hits give low values; growth rating (0-3) at 30 µM; 120 tested, under 10 active; AID 504456;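 active = growth rating at most 1 for wild type yeast while the TORC1 bypass strain still grows fully, rated 3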
An asterisk follows results filed as active; x = no result shown; + = active, no number; [ ] = dose if it differs, or a comment. Hits are enriched below; roughly 1.1% of the tested compounds scored in any of these assays.

SMILES | VLA-4 inh | RPL19A-GFP yeast | LAP4-GFP MLPCN | MEP2-GFP yeast | CIT2 TOR yeast | AGP1 TOR yeast | LAP4 cherry2 | MEP2-GFP pick2 | RPL19A-GFP pick2 | CIT2 GFP CP2 | AGP1-GFP pick2 | s288c autofluor | others
Cn1nnnc1SCC(=O)NC1CCCc2ccccc21 (configuration not stated) | -9 | 99 | 96 | 100 | 98 | 104 | x | x | x | x | x | x
O=C(NNC(=S)NC(=O)c1cccnc1)c1ccc(Cl)cc1 | 19 | 102 | 96 | 110 | 112 | 108 | x | x | x | x | x | x
Cc1ccccc1NS(=O)(=O)c1cc(S(C)(=O)=O)ccc1Cl | 26 | 102 | 91 | 98 | 64 | 72 | x | x | x | x | x | x
Cc1nc2ccc(NC(=O)c3oc4ccc(F)cc4c3C)cc2s1 | 3 | 261 | 884* | + | + | 266* | 96 | 105 | 100 | 90 | 94 | 0
COc1cccc(/C=C/C(=O)c2c(O)cc(C)oc2=O)c1O | -4 | 90 | 243* | 82 | 68 | 86 | x | x | x | x | x | 0.1
O=C(c1ccccn1)c1conc1C(=O)c1ccc(Br)cc1 | -6 | 112 | 331* | 281* | 192* | 103 | x | x | x | x | x | 2.4
CNc1nc(N)c([N+](=O)[O-])c(Nc2ccc(OC)cc2)n1 | x | x | x | x | x | x | x | x | x | x | x | x | Yeast autofl DR=0.26;TORC1 bypass=3
COc1ccc(NC(=O)/C(C#N)=C\c2ccc(Br)o2)cc1 | -5 | 102 | 114 | 94 | 90 | 103 | x | x | x | x | x | x
C/C(=N/NC(=O)c1ccc(C(C)(C)C)cc1)c1ccccn1 | 20 | 99 | 194* | 104 | 95 | 96 | x | x | x | x | x | 0.82
CC(=O)Nc1nnc(-c2ccc(Cl)s2)o1 | 18 | 106 | 95 | 93 | 106 | 104 | x | x | x | x | x | x
N#Cc1cccc(S(=O)(=O)NCC(=O)NCc2ccc3c(c2)OCO3)c1 | 12 | 95 | 90 | 92 | 99 | 94 | x | x | x | x | x | x
Cc1cccc(Nc2nc(-c3cccs3)cs2)n1 | 3 | 90 | 133 | 98 | 106 | 102 | x | x | x | x | x | x
Cc1cc(O)c(C(=O)/C=C/c2ccc(Cl)cc2)c(=O)o1 | -3 | 93 | 161* | 93 | 95 | 77 | x | x | x | x | x | 0.61
Cc1cc(C(=O)COC(=O)c2cccc(O)c2)c(C)n1C1CC1 | 1 | 96 | 102 | 100 | 98 | 99 | x | x | x | x | x | x
Cc1ccc(S(=O)(=O)c2ccc([N+](=O)[O-])cn2)cc1 | -5 | 77 | 146 | 100 | 84 | 95 | x | x | x | x | x | 0.92 | Yeast autofl DR=0.57;TORC1 bypass=3
Cc1ccc(S(=O)(=O)/N=C(/Sc2ccccc2C(=O)O)c2ccccc2)cc1 | 21 | 98 | 98 | 97 | 91 | 94 | 111 | 102 | 102 | 105 | 93 | x
COc1cc(C(=O)NCc2nnc(SCC(=O)Nc3nccs3)o2)cc(OC)c1OC | 7 | 50 | 87 | 169 | 98 | 76 | 101 | 100 | 99 | 110 | 97 | x
O=c1cc(-c2ccc(F)cc2)oc2ccccc12 | 12 | 95 | 99 | 97 | 99 | 91 | x | x | x | x | x | x
O=C1C(Cl)=C(N2CCN(Cc3ccccc3)CC2)C(=O)N1c1ccccc1 | -22 | 94 | 90 | 98 | 94 | 96 | x | x | x | x | x | -0.1
O=C1c2cccc3c([N+](=O)[O-])ccc(c23)C(=O)N1CCc1ccccn1 | -3 | 96 | 152* | 167 | 123 | 88 | x | x | x | x | x | 12
CCOc1ccc(Nc2nc(N)c([N+](=O)[O-])c(NCc3ccccc3)n2)cc1 | 3 | 100 | 110 | 104 | 97 | 110 | x | x | x | x | x | x
CC(=O)c1ccc(NC(=O)Cn2c3ccccc3c3nc(=O)cc(C)n32)cc1 | 3 | 56 | 92 | 156 | 84 | 71 | 100 | 102 | 100 | 97 | 100 | x
O=C1ON=C(c2ccc(Cl)cc2)/C1=C/c1ccc(O)cc1 | 5 | 89 | 161* | 86 | 96 | 78 | x | x | x | x | x | 0.7
O=C(COc1ccccc1)NNC(=S)NC(=O)c1ccccc1 | 23 | 114 | 159* | 97 | 96 | 102 | x | x | x | x | x | 2
CCCNC(=O)COC(=O)c1ccc(Cl)c(S(=O)(=O)N2CCCC2)c1 | -16 | 103 | 108 | 103 | 111 | 107 | x | x | x | x | x | x
Cc1ccc(S(=O)(=O)/N=C(\Sc2ccccc2)c2ccccc2)cc1 | 6 | 89 | 174* | 96 | 80 | 104 | x | x | x | x | x | 0
O=C(OCC(=O)N1CCN(C(=O)c2ccco2)CC1)c1cc(-c2ccc(Cl)c(Cl)c2Cl)nc2ccccc12 | -15 | 80 | 122 | 118 | 99 | 114 | x | x | x | x | x | -0.3
Cc1cc(NC(=O)c2cccnc2Cl)ccc1NC(=O)c1cc2ccccc2o1 | -8 | 105 | 90 | 100 | 103 | 97 | x | x | x | x | x | 0.1
O=c1[nH]c(-c2ccccn2)nc(C(F)(F)F)c1Br | 5 | 108 | 242* | 113 | 93 | 97 | x | x | x | x | x | 1.7
COc1ccc(OC)c(NC(=O)NCCc2c[nH]c3ccccc23)c1 | 12 | 101 | 99 | 102 | 99 | 96 | x | x | x | x | x | x

High-throughput results (PubChem)
